PubChem BioAssay (NCATS)
Records with an inconclusive call do not appear. Unmarked numbers belong to inactive results. The source made the active and inactive calls. Calls come from the whole dose curve; as a rule, active = well fitted inhibition curve with a large enough effect; inconclusive = small, poorly fitted or top-dose-only effect; inactive = flat fitted curve, though single readings scatter.

The molecules below were run against Voltage-gated inwardly rectifying potassium channel KCNH2 (Homo sapiens) (UniProt Q12809) (assay: qHTS Assay for Small Molecule Inhibitors of the Human hERG Channel Activity (AID 588834;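 note: lower thallium flux fluorescence means stronger hERG block; nearly all actives have a fitted effect of over 50% in size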; for activity change, negative = inhibition: top concentration of the series differs between compounds)). Details: U2OS BacMam hERG, FluxOR thallium flux fluorescence; series mostly up to 46.1 µM; activity change, negative = inhibition: at the top concentration.
Voltage-gated inwardly rectifying potassium channel KCNH2 (Homo sapiens), sequence (Q12809 whole entry, looked up): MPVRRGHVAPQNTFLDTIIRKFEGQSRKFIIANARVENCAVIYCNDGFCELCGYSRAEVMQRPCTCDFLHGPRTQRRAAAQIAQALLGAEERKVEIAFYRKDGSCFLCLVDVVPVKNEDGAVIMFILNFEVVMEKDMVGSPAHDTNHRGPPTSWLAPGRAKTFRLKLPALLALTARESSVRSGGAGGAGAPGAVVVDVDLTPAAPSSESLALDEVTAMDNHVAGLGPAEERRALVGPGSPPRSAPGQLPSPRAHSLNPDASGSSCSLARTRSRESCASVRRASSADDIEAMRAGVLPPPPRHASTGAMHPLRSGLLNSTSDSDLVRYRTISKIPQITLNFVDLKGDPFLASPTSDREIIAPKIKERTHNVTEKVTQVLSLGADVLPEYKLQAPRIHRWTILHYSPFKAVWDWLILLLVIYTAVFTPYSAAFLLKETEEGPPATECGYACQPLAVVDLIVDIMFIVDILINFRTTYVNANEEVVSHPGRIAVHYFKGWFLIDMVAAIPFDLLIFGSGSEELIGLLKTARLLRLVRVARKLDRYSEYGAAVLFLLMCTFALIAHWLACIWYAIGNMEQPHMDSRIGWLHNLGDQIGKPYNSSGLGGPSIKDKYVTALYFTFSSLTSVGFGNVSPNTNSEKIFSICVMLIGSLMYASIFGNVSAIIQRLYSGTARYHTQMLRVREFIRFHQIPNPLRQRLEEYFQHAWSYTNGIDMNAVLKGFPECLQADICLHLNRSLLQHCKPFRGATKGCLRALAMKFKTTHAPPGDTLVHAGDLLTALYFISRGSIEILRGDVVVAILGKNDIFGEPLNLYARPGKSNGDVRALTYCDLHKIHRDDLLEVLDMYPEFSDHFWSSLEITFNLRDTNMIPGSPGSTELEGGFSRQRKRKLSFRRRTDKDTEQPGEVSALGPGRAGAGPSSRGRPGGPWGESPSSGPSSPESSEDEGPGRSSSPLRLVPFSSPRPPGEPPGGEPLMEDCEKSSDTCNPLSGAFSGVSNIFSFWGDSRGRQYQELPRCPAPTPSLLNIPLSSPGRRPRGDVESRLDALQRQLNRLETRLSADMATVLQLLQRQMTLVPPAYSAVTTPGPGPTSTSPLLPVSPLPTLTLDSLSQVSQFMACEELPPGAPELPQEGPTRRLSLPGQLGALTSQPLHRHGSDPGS
How it was run: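 Kinetic FDSS fluorescence; U2OS + hERG BacMam (~100 virus particles/cell); FluxOR Tl+ flux; ~10 min cpd; AC50 (Hill).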
% is set by controls: 0 for no effect and ±100 for the full control effect; potency is the fitted concentration of half-maximal effect.

Row | Structure (SMILES) | Potency | activity change, negative = inhibition
1 | IC(I)I | inactive | 
2 | C[C@]12C=CC(=O)N[C@@H]1CC[C@@H]1[C@@H]2CC[C@]2(C)[C@@H](C(=O)Nc3cc(C(F)(F)F)ccc3C(F)(F)F)CC[C@@H]12 | 2.51 µM (active) | 
3 | CCOc1ccc2c(c1)C(C)=CC(C)(C)N2 |  | 2.77% [at 92.2 µM]
4 | O=C(O)C1CCCN1 (stereo not drawn) |  | 0.996%
5 | COc1cc([C@@H]2c3cc4c(cc3[C@@H](O[C@@H]3O[C@@H]5CO[C@@H](C)O[C@H]5[C@H](O)[C@H]3O)[C@H]3COC(=O)[C@H]23)OCO4)cc(OC)c1O |  | 7.85%
6 | CN1CCC(CN2c3ccccc3Sc3ccccc32)C1 (stereo not drawn) | 12.6 µM (active) | 
7 | CC1(C)S[C@@H]2[C@H](NC(=O)Cc3ccccc3)C(=O)N2[C@H]1C(=O)O |  | 14.8%
8 | CC1(C)C(C=C(Cl)Cl)C1C(=O)OCc1cccc(Oc2ccccc2)c1 (stereo not drawn) |  | -23.1%
